Most compounds without a hit are left out; they make up all but 2.8% or so of the library.
D3 ag: D3 dopamine receptor (human) agonism | D3R DiscoveRx beta-arrestin cells, luminescence, 90 min | max activation, % | 410,000 compounds, 0.58% hits | AID 652048; in the data active = max activation above about 30%; also: 0% is about no effect
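Agonist-mode cell screen: cells plated at 1500/well and incubated overnight at 37 °C, then exposed to library compounds for 90 min at 37 °C. Detection reagent was added for 30–60 min at room temperature, and luminescence was read.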
PTHR1 agonist: activates the human parathyroid hormone receptor PTHR1 | Potency, µM (highest dose often 115 µM), inactives show at the top dose activation, hits mostly activators | Q03431 | 410,000 compounds, 0.075% hits | HEK293 GP2 PTHR1 cells, GloSensor cAMP luminescence, 1 h | AID 743266; also: potency is read from the fitted curve at half-maximal effect; nearly all actives have a fitted effect of over 55% in size
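HEK-293-derived GP2 cells expressing PTHR1 and a GloSensor cAMP reporter, 3,000/well, plated overnight, given luciferin plus IBMX (each 0.5 mM as added) for 1 h at 37 °C, then compound for 1 h at 37 °C. Luminescence was read after 15 min at room temperature.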
MBNL1 CUG block: inhibitors of human MBNL1 binding to CUG repeat RNA. 280,000 compounds, 0.036% hits. AID 2675. TR-FRET MBNL1-His/biotin-(CUG)12 binding, 665/545 ratio. Potency, µM (doses to about 57.5 µM), for inactives: at the highest dose activity change, negative = inhibition, usual class: inhibitors. Q9NR56; active = well fitted inhibition curve with a large enough effect in the signal ratio, with a control signal flat, not every such curve was filed as active; inconclusive = small, poorly fitted or top-dose-only effect, or effect the other way, or a change in a side signal; inactive = no such curve, though single readings can be large or run the other way; the % refers to the signal ratio; also: potency is read from the fitted curve at half-maximal effect; % is scaled to controls: 0 for no effect and ±100 for the full control effect
Target sequence (Q9NR56 whole entry, looked up): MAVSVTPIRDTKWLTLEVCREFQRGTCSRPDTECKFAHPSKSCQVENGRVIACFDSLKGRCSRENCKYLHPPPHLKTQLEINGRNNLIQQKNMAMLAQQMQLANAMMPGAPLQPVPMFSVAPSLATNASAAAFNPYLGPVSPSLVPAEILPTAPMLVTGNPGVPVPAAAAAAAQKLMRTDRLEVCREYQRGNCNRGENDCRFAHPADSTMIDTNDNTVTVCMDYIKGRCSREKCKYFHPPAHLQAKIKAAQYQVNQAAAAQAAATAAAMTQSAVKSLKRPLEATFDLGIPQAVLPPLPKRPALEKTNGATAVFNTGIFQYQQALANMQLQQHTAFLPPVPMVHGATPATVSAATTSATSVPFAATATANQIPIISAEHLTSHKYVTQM
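TR-FRET between His-tagged MBNL1 and biotin-(CUG)12 RNA, detected with Tb anti-His antibody (0.055 ng/ul) and streptavidin-XL665 (5 nM), 60 min at room temperature. Compounds titrated 92 nM to 58 uM; 665/545 nm ratio normalized to buffer and complex controls.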
a7 integrin act: integrin-mediated muscular dystrophy alleviation activation; 350,000 compounds, 0.064% hits; Potency, µM (doses to about 38.3 µM), inactives show at the highest dose activation, hits mostly activators; alpha7betagal myoblasts, beta-gal FDG fluorescence, 48 h;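 also: potency is read from the fitted curve at half-maximal effect; 100% = response of the positive control SU9516; nearly all actives have a fitted effect of over 60% in size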
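Alpha7betagal+/- myoblasts (passage 13) were plated 16-24 hr, then exposed to compounds (1:260 dilution of DMSO stock) for 48 hours at 37C. After MPER lysis, β-galactosidase reporter activity was read as FDG fluorescence (ex 480/em 540) after 30 minutes.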
D3 antag: antagonists of human D3 dopamine receptor. max response, negative = inhibition, %. P35462. 360,000 compounds, 2.5% hits. D3R cells, DiscoveRx beta-arrestin luminescence, antagonist mode; stronger effect = lower value; in the data active = max response below about -50%; inconclusive = no clear call, values can overlap the other calls; also: % is scaled to controls: 0 for no effect and ±100 for the full control effect
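Cells expressing the human receptor were seeded at 1500 cells/well, incubated overnight at 37 degrees C in 5% CO2, then exposed to library compounds with dopamine controls for 90 minutes at 37 degrees C before luminescent detection.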
CBFb-RUNX1 inh: inhibitors of human CBF-beta and RUNX1 interaction; Q01196+Q13951; AlphaScreen CBFb-His/RUNX1-biotin binding, biochemical; Potency, µM (highest dose often 59.8 µM), for inactives: at the top dose activity, negative = inhibition, usual class: inhibitors; 230,000 tested, under 10 active; AID 1477; also: % of control where 0% means no effect
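Inhibition was taken as any reduction in AlphaScreen signal from the CBF-beta–RUNX1 pair (His and biotin tags, 30 nM each), measured after compound (15 min) and bead (90 min) incubations at room temperature.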
* marks the source's active call; other numbers are inactive results; i = inactive; ? = inconclusive; / = not tested or not shown; [ ] = another dose, or the depositor's remark. Unless noted, calls follow the shape of the dose curve; as a rule, active = well fitted curve in the direction sought with a large enough effect; inconclusive = small, poorly fitted or top-dose-only effect, or another doubt; inactive = no such curve, though single readings can be large; an effect the other way counts as inactive or inconclusive.

SMILES	D3 ag	PTHR1 agonist	MBNL1 CUG block	a7 integrin act	D3 antag	CBFb-RUNX1 inh
COc1ccc(OC)c(CC(=O)Nc2ccc3c(c2)c(=O)n(C)n3Cc2cccc(C(F)(F)F)c2)c1	-19	-20%	/	/	-52*	/
CCOCCn1c(=O)c2c(nc3n2CCCN3CCc2ccccc2)n(C)c1=O	2	-7%	-5%	16%	-1	/
O=C(NCCc1cccc(Cl)c1)c1ccc(OC2CCN(Cc3ccccn3)CC2)cc1	-19	?	3%	-62%	-59*	/
O=C(c1ccc(Cl)cc1)C1CCCN(Cc2cnn(-c3ccccc3)c2)C1 (stereo not drawn)	-13	-42%	-16%	-27%	-71*	0%
O=C(CCSCCc1ccccn1)Nc1ccc(Cl)cc1	5	i	/	/	/	/
CC(=NNC(=S)N1CCCCCC1)c1cccc2cccnc12	-13	i	/	-36%	-71*	/
CN1CCN(c2nc3cc(C(F)(F)F)ccc3n3cccc23)CC1	-72	-23%	/	/	-52*	-26%
CCCN1C2CCCC1CC(NC(=O)c1ccccc1OCC)C2 (stereo not drawn)	-6	i	4%	1%	?	0%
CCOC(=O)C1CCN(Cc2cn[nH]c2-c2ccccc2)CC1	-8	i	-1%	5%	-66*	6%
CCC(C)(C)NC(=O)CN(CCc1cccc(C)c1)C(=O)c1csnn1	-2	-24%	-5%	-6%	-1	6%
COc1ccc(CNC(=O)c2ccc(-c3c(C)noc3C)c3ccoc23)cc1OC	5	-59%	/	/	49	/
COC(=O)Oc1c(Br)c(=O)oc2ccccc12	-1	-8%[57.5 µM]	/	-9%	-82*	/
S=c1[nH]nc(-c2ccncc2)n1/N=C/C=C/c1ccco1	8	i	12%	20%	-19	4%
CCn1c(C)c(CS(=O)(=O)c2ccccc2)[nH]c1=O	-12	-20%	3%	-64%	-71*	13%
Cc1nnc(SCc2ccc([N+](=O)[O-])cc2)o1	-10	-5%	?	12%	2	-1%
O=S(=O)(Nc1ccc(S(=O)(=O)N2CCCC2)cc1)c1ccc(F)cc1F	-2	-5%	/	12%	17	/
Fc1ccc(-c2nc3c4ccccc4ccn3c2Cc2ccsc2)cc1	-4	i	/	/	-13	/
Oc1cccc2ccc(/C=C/c3cccs3)nc12	-53	-18%[57.5 µM]	38%	-53%	-57*	2%
CC(C)c1ccc(NC(=O)Nc2nc(C(N)C3CCCCC3)cs2)cc1 (stereo not drawn)	-7	i	/	/	11	/
CC(C)N1CCN(S(=O)(=O)c2ccccc2)CC1	-4	i	0%	?	-17	/
Cc1cc(Br)ccc1NC(=O)CNC(=O)Cn1ncc(Cl)c(Cl)c1=O	-15	-23%	14%	-63%	-83*	36%
CCCC(c1nnnn1C1CCCCC1)N1CCN(c2ncccn2)CC1 (stereo not drawn)	-3	i	1%	-5%	?	10%
CCCCC(=O)Nc1nnc(S(=O)(=O)N(C)Cc2ccccc2)s1	5	i	/	/	/	/
CNc1cc([N+](=O)[O-])ccc1N/C=C/C(=O)c1cccs1	-22	-59%	?	3%	-7	-24%
C=CCNCCCOc1ccc(C)cc1Br	-31	i	/	-2%	?	-6%
SMILES	D3 ag	PTHR1 agonist	MBNL1 CUG block	a7 integrin act	D3 antag	CBFb-RUNX1 inh
CCc1ccc(CNC(=O)CCCC(=O)n2nc(C)c3ccccc32)cc1	-6	i	-6%	25%	-3	/
COc1ccc2oc(=O)cc(CN3CCN(Cc4ccccc4)CC3)c2c1	-45	8%	/	-8%	-54*	/
O=C(Nc1sc2c(c1C(=O)NCc1ccccc1)CCCC2)c1cc(=O)c2cc(Cl)ccc2o1	4	i	/	/	/	/
CCOC(=O)N=S(N)(=O)c1ccccc1 (stereo not drawn)	32*	i	-17%	-2%	16	3%
Cc1ccc(CN(C)C(=O)c2cccc(S(=O)(=O)N3CCc4ccccc43)c2)cc1	-19	-2%	/	-3%	-52*	/
CN(C)CC/C=C1\c2ccccc2Sc2cc(F)c(Cl)cc21	-42	-18%	/	-34%	-81*	/
Cc1nc(Nc2ccccc2)c2oc3ccc(Cl)cc3c2n1	93*	i	30%	-26%	-6	/
Cc1ccc(CSc2ncc(Cl)c(C(=O)Nc3nnc(C)s3)n2)cc1	1	i	/	/	/	/
Cc1ccc(CCNC(=O)C2CC(c3cc(C(F)(F)F)cc(C(F)(F)F)c3)=NO2)cc1 (stereo not drawn)	-2	-26%	-11%	11%	19	19%
CC(C)OC(=O)C(C(=O)OC(C)C)=C1SC=CS1	8	/	/	/	/	/
CC1(c2nnc(Cc3ccccc3)o2)CC(c2cccc([N+](=O)[O-])c2)=NO1 (stereo not drawn)	32*	-19%	/	30%	13	/
O=C(NCc1ccccc1Cl)c1ccc(NC(=O)N2CCSc3ccccc32)cc1	0	-19%	/	/	/	/
COc1ccc(OC)c(NC(=O)c2cc3c(n(-c4ccc(Cl)cc4)c2=O)CC(C)(C)CC3=O)c1	7	i	/	/	/	/
COc1ccc(-c2cc(C(=O)Nc3ccc(OC)c(OC)c3)[nH]n2)c(C)c1	-15	4%	/	/	-60*	/
CC(C)(C)c1ccc(OCCOCCn2c(-c3ccc(Cl)cc3)nc3ccccc3c2=O)cc1	-4	-1%	/	/	/	/
COc1cc(OC)c(N(C)C(=O)Cn2ncc3c(=O)oc4ccccc4c32)cc1Cl	-17	i	/	/	/	/
CSc1nc(-c2ccccc2)[nH]c(=S)c1C(C)=O	-8	?	-6%	20%	-93*	2%
O=C(O)c1ccc(-c2nc(-c3ccccc3)c(-c3ccccc3)[nH]2)cc1	-1	-14%	15%	0%	-18	-16%
COc1cccc(CNc2nc3cc(-c4ccc(OC)c(OC)c4)sc3c(=O)n2C)c1	40*	-26%	/	/	39	/
CC(C)NC(=O)c1ccc(CN2CCc3ccccc3C2)cc1	-18	-2%	-2%	0%	-66*	/
Ic1ccc(N2CCN(Cc3c[nH]c4ncccc34)CC2)cc1	-88	-24%	/	/	-58*	9%

Screening data: PubChem, National Center for Advancing Translational Sciences (NCATS)
